# PLK1 PBD inh = qHTS for Inhibitors of PLK1-PDB (polo-like kinase 1 - polo-box domain): Primary Screen | Serine/threonine-protein kinase PLK1 (Homo sapiens), P53350 | Plk1 PBD binding of FITC phosphopeptide, fluorescence polarization | 360,000 tested, 2.8% active | Potency, µM, inactives show max response, negative = inhibition, actives largely listed as inhibitors | AID 720504, 2013; also: series mostly up to about 57 µM; % is scaled to controls: 0 for no effect and ±100 for the full control effect; nearly all actives have a fitted effect of over 65% in size
# Target sequence (P53350 whole entry, looked up, the tested form may be a part): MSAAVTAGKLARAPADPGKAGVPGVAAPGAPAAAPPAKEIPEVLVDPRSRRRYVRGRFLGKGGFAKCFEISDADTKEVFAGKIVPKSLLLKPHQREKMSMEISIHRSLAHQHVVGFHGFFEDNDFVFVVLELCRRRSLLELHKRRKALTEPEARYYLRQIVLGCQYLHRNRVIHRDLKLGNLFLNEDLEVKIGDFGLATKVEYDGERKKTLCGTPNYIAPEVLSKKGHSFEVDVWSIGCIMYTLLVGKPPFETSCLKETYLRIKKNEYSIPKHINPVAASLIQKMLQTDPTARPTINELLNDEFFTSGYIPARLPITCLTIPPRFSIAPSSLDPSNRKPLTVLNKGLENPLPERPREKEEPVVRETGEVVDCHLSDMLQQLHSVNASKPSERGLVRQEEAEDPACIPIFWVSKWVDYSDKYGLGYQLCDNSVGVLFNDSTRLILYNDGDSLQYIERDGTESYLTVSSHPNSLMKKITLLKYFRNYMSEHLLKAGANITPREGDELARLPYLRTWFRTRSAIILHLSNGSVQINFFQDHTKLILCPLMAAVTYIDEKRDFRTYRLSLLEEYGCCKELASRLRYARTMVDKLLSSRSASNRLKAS
# JMJD2A Tudor inh = qHTS Assay for Inhibitors of JMJD2A-Tudor Domain. Lysine-specific demethylase 4A (Homo sapiens), O75164. AlphaScreen JMJD2A-Tudor / H3K4me3 peptide binding. Potency, µM (highest dose often 114 µM), inactives show top-dose activity change, negative = inhibition, usual class: inhibitors. 390,000 tested, 4.4% active. AID 504339, 2011; also: % is scaled to controls: 0 for no effect and ±100 for the full control effect; nearly all actives have a fitted effect of over 50% in size
# HP1b chromo inh = HTS for Inhibitors of HP1-beta Chromodomain Interactions with Methylated Histone Tails. Chromobox protein homolog 1 (Homo sapiens), P83916. AlphaScreen HP1-beta / biotin-H3K9me3 peptide binding. Potency, µM (series often up to 114 µM), without a hit: at the top dose activity change, negative = inhibition, usual class: inhibitors. 390,000 tested, 0.56% active. AID 540317, 2011; also: nearly all actives have a fitted effect of over 70% in size
#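 Compound inhibition of the preformed complex between 50 nM HP1-beta and 50 nM biotinylated H3K9me3 peptide was read by AlphaScreen. Buffer was PBS pH 7.4 with 0.01% Tween-20. Incubations ran 30 min at room temperature, with 10 ug/mL donor/acceptor beads.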
# BAZ2B inh = qHTS Assay for Inhibitors of BAZ2B; Potency, µM (titrated, usually from 114 µM), for inactives: at the highest dose activity change, negative = inhibition, actives largely listed as inhibitors; AID 504333, 2011; AlphaScreen BAZ2B-H3K14Ac peptide displacement; 360,000 tested, 4.4% active; Bromodomain adjacent to zinc finger domain protein 2B (Homo sapiens), Q9UIF8; also: % is scaled to controls: 0 for no effect and ±100 for the full control effect; nearly all actives have a fitted effect of over 60% in size
#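 BAZ2B (50 nM) with biotin-H3(5-23)K14Ac peptide (50 nM) in PBS pH 7.4, 0.01% Tween-20, preformed 30 min, then compound 30 min at room temperature; top concentration 110uM. AlphaScreen streptavidin donor/nickel chelate acceptor beads (10 ug/mL final), 20 min dark, signal read.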
# G9a inh = qHTS Assay for Inhibitors of Histone Lysine Methyltransferase G9a; Histone-lysine N-methyltransferase EHMT2 (Homo sapiens), Q96KQ7; G9a H3K9 monomethylation, AlphaScreen, 2 h; Potency, µM (highest dose often 102 µM), for the others: at the top dose activity, negative = inhibition, usual class: inhibitors; 350,000 tested, 8.8% active; AID 504332, 2011; also: % is scaled to controls: 0 for no effect and ±100 for the full control effect; nearly all actives have a fitted effect of over 75% in size
#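 Enzyme 20 nM + cpd, 15 min RT; add b-H3K9 pep 500 nM / SAM 20 uM; 2 h RT; anti-H3K9me1 Ab 0.5 ug/mL + SA donor / anti-rabbit acceptor beads 20 ug/mL each, 10 min; AlphaScreen read.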
# Sfp PPTase inh = qHTS Assay for Inhibitors of Bacillus subtilis Sfp phosphopantetheinyl transferase (PPTase); 4'-phosphopantetheinyl transferase ffp (Bacillus subtilis), Q9F4F7; Biochemical Sfp PPTase activity, qHTS; Potency, µM, without a hit: largest response in the series, negative = inhibition, usual class: inhibitors; 310,000 tested, 3.5% active;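 also: the enzyme is Sfp with the accession as filed and its product quenches rhodamine fluorescence; 0% = enzyme reaction without inhibitor and -100% = no enzyme wells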
#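 Fluorescence-quenching assay: 15 nM Sfp-PPTase preincubated 15 min at room temperature with compound, then 5 uM rhodamine-CoA and 12.5 uM BHQ-2-labelled YbbR peptide added. Fluorescence (ex 525/em 598 nm) read at start and after 30 min; difference gives rate.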
# An asterisk follows results filed as active; ? = inconclusive; . = no result shown; [ ] = remark or other dose. A selection: hits, their analogues and other compounds. The true share with any hit is near 12%. Calls follow the shape of the dose curve; as a rule, active = well fitted curve in the direction sought with a large enough effect; inconclusive = small, poorly fitted or top-dose-only effect, or another doubt; inactive = no such curve, though single readings can be large; an effect the other way counts as inactive or inconclusive. Potency is read from the fitted curve at half-maximal effect.
SMILES,PLK1 PBD inh,JMJD2A Tudor inh,HP1b chromo inh,BAZ2B inh,G9a inh,Sfp PPTase inh
CC(=O)c1ccc(OCCCC(=O)Nc2nnc(C3CC3)s2)cc1,4%,-33%,14%,.,.,.
COc1cccc(N2CC(C(=O)Nc3nnc(SCCN4CCOCC4)s3)CC2=O)c1 (stereo unspecified),-12%,-17%,43%,-10%,40µM*,2%
CNC(=S)Nc1cccc(S(=O)(=O)NC2=NCCC2)c1,-2%,-1%,23%,.,50µM*,-22%
O=C(NNc1c2ccccc2nc2ccccc12)c1cccc(O)c1,-2%,45µM*,?,35µM*,?,-2%
CCCCCCCCCCCCCC[N+](C)(C)C,.,.,.,.,-1%[12.7 µM],11µM*
Cc1cc(OCCN2CCOCC2)ccc1[N+](=O)[O-],-13%,0.71µM*,?,50µM*,7.9µM*,?
Cc1ccccc1Nc1nnc(SCC(=O)N(C)C2CCS(=O)(=O)C2)s1 (stereo unspecified),-2%,2%,25%,-2%,32µM*,9%
O=C(NC1CCCCC1)N1CCc2ccccc2C1,-11%,-20%,-12%,-11%,7%,13%
CCc1nc2c(OCc3ccc(F)c(F)c3)cccn2c1N(C)C(=O)c1ccc(OC)cc1,-13%,.,.,.,.,.
Cc1ccc(OCc2nnc(SCC(=O)c3ccccc3)n2Cc2ccco2)cc1,-9%,?,5%,2%,?,-29%
CCCNC(=O)C1(C)CCCN(C(=O)c2cccc(Cl)c2)C1 (stereo unspecified),0%,.,.,.,.,.
CCc1ccc(NC(=O)C2CCC(CNS(=O)(=O)c3ccc4c(c3)C(C)(C)C(=O)N4C)CC2)cc1 (stereo unspecified),.,4%,42%,-2%,2%[59 µM],.
O=C(NN1C(=O)/C(=C/c2cccs2)SC1=S)c1ccncc1,-27%,-31%,-13%,-25%,45µM*,79µM*
O=C1C=C[C@@H](O)[C@H]2[C@@H]3C(=O)N(c4cccc(Oc5ccccc5)c4)C(=O)[C@@H]3CC[C@H]12,.,.,.,.,.,-7%
CCn1c(C)nnc1SCC(=O)NC1CCCC1,1%,-1%,12%,8%,-1%[59 µM],9%
O=C1c2oc3ccc(Cl)cc3c(=O)c2C(c2ccco2)N1CCN1CCOCC1 (stereo unspecified),-7%,-25%,10%,-36%,11µM*,1%
CCN(CC)C1Oc2cc3c(cc2C(c2cc(OC)c(OC)c(OC)c2)C1C)OCO3 (stereo unspecified),-3%,?,-23%,.,.,.
Cc1ccc(S(=O)(=O)N2CCN(C(=O)COc3ccc(NC(=O)c4ccco4)cc3)CC2)cc1,17µM*,?,2%,1%,-2%[12.7 µM],15%
CCOC(=O)c1c(N)sn(-c2ccccc2C)c1=S,5.3µM*,56µM*,-71%,?,5.6µM*,18µM*
Cc1ccc(NC(=S)N(N)CCO)cc1,?,?,17%,79µM*,45µM*,?
CCCCNC(=O)c1cccc(NC(=O)c2nsc3ccccc23)c1,.,-11%,14%[57 µM],0%,?,.
O=C(c1ccccc1)C(Sc1ncn[nH]1)c1ccccc1 (stereo unspecified),?,79µM*,23%,6%,5.6µM*,79µM*
Cc1ccc(NCc2n[nH]c(=S)n2-c2cccc(Cl)c2)cc1,?,?,-5%,-38%,?,17%
O=C(CN1CCN(c2ccccc2O)CC1)NC(=O)NCc1ccco1,-19%,-29%,12%,-11%,0%[59 µM],6%
Cc1ccc2[nH]c(=O)c(C(c3nnnn3CCc3ccccc3)N3CCOCC3)cc2c1 (stereo unspecified),-6%,1%,30%,13%,7.9µM*,-19%
SMILES,PLK1 PBD inh,JMJD2A Tudor inh,HP1b chromo inh,BAZ2B inh,G9a inh,Sfp PPTase inh
CCC(=O)N1CCc2cc(CNS(=O)(=O)c3ccc(Cl)s3)ccc21,.,-14%,8%[57 µM],-1%,14%[59 µM],.
O=C(c1ccccc1)c1ccc(OCC(O)CNC2CCCc3ccccc32)cc1 (stereo unspecified),3%,10µM*,?,50µM*,10µM*,-10%
CC[C@]12c3[nH]c4cc(-c5ccco5)ccc4c3CCN1C(=O)[C@@H](CC(=O)NCc1ccc(OC)c(OC)c1)C[C@@H]2C(=O)N1CCN(C(=O)C2CC2)CC1,-1%,-35%,-12%,.,.,.
N#Cc1c(Nc2ccc(F)cc2)sc(C(=O)c2ccccc2)c1N,-3%,-19%,22%,-11%,-24%,-6%
COc1cccc(C(=O)NC(=S)Nc2ccccc2N2CCCC2)c1,?,?,22µM*,28µM*,3%[12.7 µM],25µM*
O=C(COc1ccccc1F)Nc1ccc2oc(-c3cccc(Cl)c3)nc2c1,.,-4%,92%,1%,20%[59 µM],.
CCn1c(CSc2nc3ccccc3s2)nc2ccccc21,-5%,-8%,31%,-3%,10µM*,-17%
CC(=O)Nc1ccc(S(=O)(=O)NCCC(=O)OCC(=O)N2CCN(C(=O)c3ccco3)CC2)cc1,-9%,-29%,7%,50µM*,.,13%
COC(=O)c1ccc(NC(=O)CC2C(=O)N(c3ccccc3)C(=O)N2Cc2ccc(F)cc2)cc1 (stereo unspecified),.,-12%,28%,-7%,-34%[59 µM],.
O=C1COc2ccc(-c3csc(NCC4CCCO4)n3)cc2N1 (stereo unspecified),-12%,-33%,0%,-36%,?,-18%
Cc1ccc(S(=O)(=O)Nc2ccccc2C(=O)Nc2nc(-c3ccc(F)cc3)cs2)cc1,27µM*,?,-8%,9%,0%[59 µM],-13%
CCS(=O)(=O)N1CCN(c2nc(-c3ccccc3)cs2)CC1,-21%,-35%,-9%,-14%,13µM*,?
CC1(C)CC(=O)C2=C(C1)N1C(=C(C#N)C2c2ccccc2Cl)N=C(N)c2ccccc21 (stereo unspecified),-7%,?,27%,?,-10%,4%
Cc1ccc(S(=O)(=O)N2[C@@H](c3ccc(Cl)cc3)C(C(=O)O)=C[C@H]2CC2CCCC2)cc1,19µM*,-12%,19%,.,.,.
CCOc1ccc(OCCNC2CCCC2)cc1,3%,3.2µM*,?,17%,?,?
Cc1cc(N2CCN(C(=O)c3ccco3)CC2)c2ccccc2n1,-25%,-14%,33%,-14%,?,22%
O=S1(=O)c2ccccc2N=NN1Cc1ccc(Cl)c(Cl)c1,.,.,.,79µM*,2.8µM*,56µM*
CCc1cccc(NC(=O)CN2C(=O)COc3ccc(S(=O)(=O)N4CCC(C)CC4)cc32)c1,.,-8%,35%,1%,6%[59 µM],.
